From PubChem
PLK1 PBD block = qHTS for Inhibitors of PLK1-PDB (polo-like kinase 1 - polo-box domain): Primary Screen. 360,000 tested, 2.8% active. Potency, µM, inactives show max response, negative = inhibition, most hits filed as inhibitors. Serine/threonine-protein kinase PLK1 (Homo sapiens), P53350. Plk1 PBD binding of FITC phosphopeptide, fluorescence polarization; note: series mostly up to about 57 µM; nearly all actives have a fitted effect of over 65% in size
ALDH1A1 inh = qHTS Assay for Inhibitors of Aldehyde Dehydrogenase 1 (ALDH1A1). Potency, µM (highest dose often 75.3 µM), without a hit: at the top dose activity, negative = inhibition, hits mostly inhibitors. 220,000 tested, 7.3% active. AID 1030, 2008. Purified ALDH1A1, NADH fluorescence, propionaldehyde substrate; active = well fitted inhibition curve with a large enough effect, not every such curve was filed as active; inconclusive = small, poorly fitted or top-dose-only effect, or another doubt; inactive = no such curve, though single readings can be large or run the other way;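 note: plate controls were no enzyme wells and a reference inhibitor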
RORg inh = qHTS for inhibitors of ROR gamma transcriptional activity; Nuclear receptor ROR-gamma (Mus musculus), P51450; Drosophila S2 Gal4-RORgamma UAS-luciferase reporter, 20 h; Potency, µM (doses to about 53.6 µM), for inactives: top-dose activity change, negative = inhibition, hits mostly inhibitors; 310,000 tested, 5.4% active; AID 2551, 2010; note: nearly all actives have a fitted effect of over 60% in size
Target sequence (P51450 whole entry, looked up, the tested form may be a part): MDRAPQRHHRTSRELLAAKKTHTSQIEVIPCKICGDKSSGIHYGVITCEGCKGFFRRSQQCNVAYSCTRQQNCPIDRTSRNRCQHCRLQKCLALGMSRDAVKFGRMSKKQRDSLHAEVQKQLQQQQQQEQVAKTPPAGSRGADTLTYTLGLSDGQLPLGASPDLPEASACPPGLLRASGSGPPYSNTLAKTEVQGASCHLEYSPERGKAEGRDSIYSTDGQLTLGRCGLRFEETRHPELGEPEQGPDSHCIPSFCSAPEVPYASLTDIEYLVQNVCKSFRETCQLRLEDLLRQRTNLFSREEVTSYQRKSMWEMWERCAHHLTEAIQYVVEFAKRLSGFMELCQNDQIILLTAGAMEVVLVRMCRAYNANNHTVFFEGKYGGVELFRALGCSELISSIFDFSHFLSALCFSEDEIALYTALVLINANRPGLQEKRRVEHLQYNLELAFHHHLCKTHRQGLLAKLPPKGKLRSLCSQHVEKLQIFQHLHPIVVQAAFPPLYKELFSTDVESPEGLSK
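Read-out: Photinus luciferase luminescence; inhibitors lower reporter signal. Insect Schneider cells with Gal4-ROR gamma fusion under metallothionein promoter, UAS reporter; 700 uM final copper sulfate induction, 20 hr, ambient temperature.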
VP16 counter = VP16 counterscreen qHTS for inhibitors of ROR gamma transcriptional activity; 310,000 tested, 3.5% active; Potency, µM (highest dose often 53.6 µM), without a hit: at the highest dose activity, negative = inhibition, hits mostly inhibitors; Drosophila S2 Gal4-VP16 UAS-luciferase, luminescence, 20 h;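 note: Gal4-VP16 expression switched on by copper sulfate through the metallothionein promoter; nearly all actives have a fitted effect of over 50% in size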
Sfp PPTase inh = qHTS Assay for Inhibitors of Bacillus subtilis Sfp phosphopantetheinyl transferase (PPTase); AID 1490, 2009; 4'-phosphopantetheinyl transferase ffp (Bacillus subtilis), Q9F4F7; Potency, µM, for inactives: largest response in the series, negative = inhibition, usual class: inhibitors; 310,000 tested, 3.5% active; Biochemical Sfp PPTase activity, qHTS;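 note: the enzyme is Sfp with the accession as filed and its product quenches rhodamine fluorescence; 0% = enzyme reaction without inhibitor and -100% = no enzyme wells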
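Step 1, compound plus 15 nM Sfp-PPTase, 15 min, room temperature. Step 2, add rhodamine-CoA (5 uM) and BHQ-2-YbbR (12.5 uM). Step 3, read 525/598 nm fluorescence at 0 and 30 min.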
Active calls of the source: *; u = inconclusive; x = no result shown; [ ] = remark or other dose. In the library only some 12% were active in any assay of this set; here they are far more common. Unless noted, calls come from the whole dose curve; as a rule, active = well fitted curve in the direction sought with a large enough effect; inconclusive = small, poorly fitted or top-dose-only effect, or another doubt; inactive = no such curve, though single readings can be large; an effect the other way counts as inactive or inconclusive. Unless noted, % is set by controls: 0 for no effect and ±100 for the full control effect; potency is the fitted concentration of half-maximal effect.

SMILES | PLK1 PBD block | ALDH1A1 inh | RORg inh | VP16 counter | Sfp PPTase inh
Cc1cc(C)c(C#N)c(SCSCc2ccccc2)n1 | u | u | 14.5% | -3.2% | 20µM*
CC(C)c1ccc(CNc2nc(NCC3CC3)nc3ccsc23)cc1 | -0.5% | x | x | x | x
CC(C)C1Cc2c(C#N)c(N)n(C)c(=S)c2CO1 (stereo not drawn) | -6.7% | -4.1% | -4.0% | -10.6% | -4.6%
Cc1cc(C)n2nc(SCC(=O)Nc3ccccc3)nc2n1 | -8.6% | 1.2% | 13.9% | 9.3% | 7.7%
CCCCCNC(=O)C(c1ccnc2ccccc12)n1c(=O)c(-c2cc3ccccc3[nH]2)nc2ccccc21 (stereo not drawn) | 3.0% | x | x | x | x
Cc1cccnc1NC(=O)c1ccc(OCC2CCCO2)cc1 (stereo not drawn) | -8.1% | x | x | x | x
O=C(CNC(=O)c1ccc(S(=O)(=O)N2CCCC2)cc1)N/N=C/c1ccccc1Cl | 1.1% | -6.1% | u | -6.9% | 2.7%
Cc1ccc(/C=N/NC(=O)c2c(-c3ccccc3)noc2C)o1 | 0.4% | -3.9% | 12.6µM* | u | 3.7%
O=C(Nc1nnc(SCC(=O)N2CCCc3ccccc32)s1)c1ccc2ccccc2c1 | -16.9% | u | 6.31µM* | 5.62µM* | 21.1%
O=C(NCc1cccs1)C1CCC(CNS(=O)(=O)c2cccc3nsnc23)CC1 (stereo not drawn) | -21.4% | 22.4µM* | 20.9% | -3.8% | -11.8%
CCCCC/C=C\C[C@@H](O)/C=C/C=C/C=C/[C@@H](O)CCCC(=O)O | x | 4.0% | 10.2% | 2.4% | 2.0%
Nc1nc2c(c(=O)[nH]1)CN(c1ccc(S(N)(=O)=O)cc1)CN2 | x | -3.7%[13.5 µM] | x | x | x
c1ccc(-c2nnc(SCC3CCCO3)nc2-c2ccccc2)cc1 (stereo not drawn) | u | 12.6µM* | -8.1% | -3.7% | -22.3%
CCN(CC)S(=O)(=O)c1ccc(NC(=S)NC(=O)C(C)C)cc1 | -6.1% | 28.2µM* | 12.6µM* | u | -9.1%
CC(=O)c1sc(NC(=O)C2COc3ccccc3O2)nc1C (stereo not drawn) | -4.2% | -10.1% | 7.08µM* | 10µM* | 6.9%
CC(=O)OC(C(=O)c1ccccc1)c1ccccc1 (stereo not drawn) | x | 22.4µM* | -3.5% | 4.9% | x
O=C(Nc1ccc2c(c1)OCCO2)C(=O)c1c[nH]c2ccccc12 | -0.9% | x | 2.51µM* | 3.16µM* | u
Cc1cccc(NC(=S)NC(=O)Cc2ccccc2)c1C | -18.6% | x | 3.98µM* | 4.47µM* | -5.7%
C/C(=N\NC(N)=S)c1ccccc1 | u | x | 14.4% | 14.7% | u
C=CCOC(=O)C1=C(C)Nc2nnnn2C1c1ccc(OC)cc1OC (stereo not drawn) | -4.2% | u | -35.0% | -19.1% | 10.7%
Nc1nc(NCc2ccco2)nc(N2CCN(Cc3ccccc3)CC2)c1[N+](=O)[O-] | 2.1% | -5.3% | u | 15.5% | 0.9%
CC(C)NC(=O)CCS(=O)(=O)c1cccc2nonc12 | 0.2% | 25.1µM* | 0.0% | 4.0% | 16.3%
NC(Cc1ccccc1)c1csc(Nc2nccc(C(F)(F)F)n2)n1 (stereo not drawn) | -13.7% | x | x | x | x
O=C(Nc1ccc(S(=O)(=O)NCc2ccccc2)cc1)C1CCCCC1 | -0.2% | x | 35.2% | 1.4% | 16.5%
CC(=O)NCCNc1cc(-c2ccccc2CN(C)C)ncn1 | x | u | 10.0% | -6.3% | 9.3%
SMILES | PLK1 PBD block | ALDH1A1 inh | RORg inh | VP16 counter | Sfp PPTase inh
CCCC1CCc2c(sc(NC(=O)OCC)c2C#N)C1 (stereo not drawn) | -1.2% | u | -25.5% | -11.6% | -14.3%
CC1=C(C(=O)Nc2ccccc2)C(c2sccc2C)n2nnnc2N1 (stereo not drawn) | x | 0.355µM* | -24.4% | 10.2% | 2.9%
C/C(=N\NC(N)=S)c1cc(-c2ccccc2)c(-c2ccccc2)s1 | -16.2% | x | 0.447µM* | 1.41µM* | -2.8%
O=C1OC(c2ccccc2)=C/C1=C/c1cccs1 | 2.0% | -4.5% | 7.4% | 9.7% | 50.1µM*
COc1cc(CNc2ccc(O)cc2)cc(Br)c1OCc1ccccc1F | -1.6% | 22.4µM* | -21.7% | u | 28.2µM*
COc1ccc(NC(=O)CSc2nc(-c3ccco3)nc3cc(=O)[nH]n23)cc1Cl | 18.9µM* | x | -31.8% | -10.3% | -11.3%
CCCCc1nc2c(c3c1C[C@H](C)OC3)CN(S(=O)(=O)c1c(C)noc1C)CC2 | x | -9.5%[13.5 µM] | x | x | 4.2%
O=C(NC(=S)Nc1cccc([N+](=O)[O-])c1)c1ccccc1 | -9.6% | x | u | -5.8% | 44.7µM*
N#CC1C(=O)NC(c2ccccc2)=CC1c1ccccc1 (stereo not drawn) | 3.0% | x | x | x | x
CCN1C(=O)CSC1=Nc1ccc(C(=O)OC)cc1 | -2.1% | x | x | x | x
Fc1cccc(Cl)c1/C=N/n1c(-c2cccnc2)n[nH]c1=S | 16.8µM* | u | 4.1% | 12.8% | 11.9%
COC(=O)c1ccc(CSc2cc(C)c3cccc(C)c3n2)o1 | -5.4% | u | -2.1% | 1.7% | 10µM*
Cc1oc(-c2cccc(Cl)c2)nc1CSCC(=O)O | -4.5% | 7.2% | 10µM* | 5.01µM* | -3.7%
COc1cccc(OCCn2cc(C(=O)c3ccco3)c3ccccc32)c1 | 0.7% | 22.4µM* | -8.4% | -9.6% | 4.9%
C=CCOc1ccc(C(=O)N(Cc2ccc(N(C)C)cc2)C2CCS(=O)(=O)C2)cc1 (stereo not drawn) | -8.3% | 10µM* | u | 4.3% | -7.1%
CC1(C)CC(=O)C2=C(C1)NC(=O)NC2c1ccccc1 (stereo not drawn) | 2.3% | 11.1% | 13.0% | 5.7% | 4.7%
CC(C)CO/N=C1/[C@H]2O[C@@H]2[C@@H](O)[C@H]2[C@H]1CCn1c(=O)n(-c3ccccc3)c(=O)n12 | x | 10.0%[13.5 µM] | 0.0%[10 µM] | 2.9%[10 µM] | 21.4%
CCOC(=O)Cc1c(C)nc2c(-c3ccccc3)c(C)[nH]n2c1=O | -1.9% | -13.1% | 33.8% | 1.5% | -6.1%
O=C1CN(C(=O)N[C@@H](Cc2ccccc2)C(=O)N[C@@H](C(=O)O)c2ccccc2)c2ccccc2N1 | 23.8µM* | x | -4.3% | -6.7% | 24.2%
CN(C)c1nc(N)c(C(=O)Nc2cccnc2)nc1Cl | x | u | -16.7% | -15.0% | -15.0%
O=C(COC(=O)c1ccccc1Br)NCCC1=CCCCC1 | -11.8% | -7.3% | u | -17.7% | 7.5%
C=C1CCN(C(CC(C)C)C(=O)Nc2ccc(OC)cc2)S(=O)(=O)c2ccccc21 (stereo not drawn) | x | x | -11.4% | 0.5% | -4.6%
Cc1c(Cl)cccc1-n1nnnc1-c1cccs1 | -2.3% | 11.2µM* | -3.6% | 9.8% | 3.8%
COc1ccccc1C(CNC(=O)CN1C(=O)NC(C)(c2ccc3ccccc3c2)C1=O)N1CCCC1 (stereo not drawn) | -0.6% | x | x | x | x
CCN(C(=O)CSc1nc2cc(Cl)ccc2c(=O)n1Cc1ccco1)C1CCS(=O)(=O)C1 (stereo not drawn) | -6.0% | 17.8µM* | 37.0% | -17.0% | -3.2%
CCOC(=O)c1cnc(-n2nc(C)cc2C)nc1N(C)C | 5.5% | u | 1.12µM* | 4.47µM* | u
COc1ccc(CC(=O)Nc2ccccc2C(F)(F)F)cc1S(=O)(=O)N1CCOCC1 | 3.9% | x | x | x | x
CC(C)c1c(O)ccc2c1CCC1C(C)(C)CCC[C@@]21C (stereo partly drawn) | x | -7.8% | u | 10µM* | 5.0%
COc1ccc(C2C(C(=O)c3ccco3)=C(O)C(=O)N2CCOCCO)cc1OC (stereo not drawn) | -1.6% | 20µM* | 0.8% | -6.2% | -23.9%
Cc1ccc(C(c2nnnn2C2CCCC2)N2CCc3ccccc32)cc1 (stereo not drawn) | -7.2% | u | u | u | -6.0%
